An excerpt weighted towards active compounds, which were near 1.3% of everything screened.
NCOA3 inh: SRC3 coactivator transcriptional activity inhibitors, primary screen, cell-based, luminescence | AID 588352, 2011 | inhibition, % at 3.6 µM | Nuclear receptor coactivator 3 (Homo sapiens), Q9Y6Q9 | 360,000 tested, 0.17% active | HEK293 GAL4-SRC3 luciferase reporter;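 active = inhibition above a per-campaign cutoff, the mean of all compounds plus 3 SD, cut at about 60% in these data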;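 also: higher means less SRC3-driven luciferase light from the GAL4 reporter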
Gli-Sufu antag: Gli-Sufu pathway antagonists, primary screen, luciferase luminescence, Sufu-KO-LIGHT cells, uHTS; Sufu-KO-LIGHT fibroblasts, Gli luciferase reporter luminescence; inhibition, % at 5 µM; 340,000 tested, 0.74% active;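 active = inhibition above about 55%, limit read from the data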
NCOA1 inh: SRC1 coactivator transcriptional activity inhibitors, primary screen, cell-based, luminescence; Nuclear receptor coactivator 1 (Homo sapiens), Q15788; HEK293 GAL4-SRC1 luciferase reporter; inhibition, % at 3.6 µM; 360,000 tested, 0.12% active;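 active = inhibition above the campaign mean plus 3 SD, with each screening campaign given its own cutoff, cut at about 60% in these data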
NR2F2 inh: NR2F2 transcriptional activity inhibitors, primary screen, cell-based, luciferase reporter, HEK293T, luminescence | 370,000 tested, 0.7% active | inhibition, % at 8.6 µM | AID 686940, 2013 | HEK293T NGFI-A luciferase reporter;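 active = inhibition above a per-plate cutoff, mean inhibition of test wells between control levels plus 3 SD, cut at about 38% in these data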;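 also: cells cotransfected with COUP-TFII expression vector driving the NGFI-A reporter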
Target sequence (P24468 whole entry, looked up): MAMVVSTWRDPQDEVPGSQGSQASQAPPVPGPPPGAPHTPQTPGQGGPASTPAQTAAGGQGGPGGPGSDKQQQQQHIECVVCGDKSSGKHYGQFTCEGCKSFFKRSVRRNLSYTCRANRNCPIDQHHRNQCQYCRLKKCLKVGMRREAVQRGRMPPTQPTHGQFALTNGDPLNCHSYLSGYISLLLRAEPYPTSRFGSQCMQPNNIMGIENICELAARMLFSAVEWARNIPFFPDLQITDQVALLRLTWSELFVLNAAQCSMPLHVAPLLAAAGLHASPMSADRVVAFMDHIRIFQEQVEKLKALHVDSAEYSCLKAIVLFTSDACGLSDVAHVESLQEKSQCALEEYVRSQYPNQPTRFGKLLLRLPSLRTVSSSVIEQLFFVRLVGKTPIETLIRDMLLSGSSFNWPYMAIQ
NCOA2 inhibitor: inhibition of GAL4-SRC2 driven luciferase reporter, primary screen, SRC2 inhibitor project, cell-based, luminescence | Nuclear receptor coactivator 2 (Homo sapiens), Q15596 | HEK293 GAL4-SRC2 luciferase reporter | inhibition, % at 9 µM | 370,000 tested, 0.17% active | AID 651957, 2012;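 active = inhibition above the mean inhibition of all tested compounds plus 3 SD, set per campaign, cut at about 52% in these data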
NR5A2 inv ag: LRH-1 (NR5A2) inverse agonists, primary screen, cell-based, luminescence, HEK293T, StAR-luciferase reporter | Nuclear receptor subfamily 5 group A member 2 (Homo sapiens), O00482 | LRH-1 transfected, 24 h | inhibition, % at 3.6 µM | 360,000 tested, 0.13% active | AID 602396, 2012;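 active = inhibition above the mean inhibition of all tested compounds plus 3 SD, cut at about 73% in these data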
VP16 Luc counter: Gal4-VP16 luciferase reporter inhibitors, counter-screen for COUP-TFII antagonist project, cell-based, luminescence, HEK293; shares compounds with NR2F2 inh; 2,500 tested, 25% active; inhibition, % at 8.5 µM; in the data active = inhibition above about 13%
NR2F2 inh conf: NR2F2 transcriptional activity inhibitors, confirmation, cell-based, luciferase reporter, HEK293, triplicate | HEK293 NGFI-A luciferase reporter, luminescence | AID 687008, 2013 | 2,500 tested, 45% active | inhibition, % at 8.5 µM | shares compounds with NR2F2 inh;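 active = mean inhibition over three repeats above a set limit taken from the earlier primary screen, cut at about 38% in these data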
Large screens that a line does not name were inactive (follow-up assays come after a bar, where shown); ! = repeats disagree.

Cc1cc(SCC(=O)c2ccccc2)n2nc(C)nc2n1	NR2F2 inh 45.0 | VP16 Luc counter 13.2 | NR2F2 inh conf inactive
O=C(CSc1nn(-c2ccccc2)c(=S)s1)Nn1cnnc1	none
CC1CCCCN1S(=O)(=O)c1cccc2cccnc12 (stereo not drawn)	none
COc1ccc(CNC(=O)c2cccc3c(-c4cnn(C)c4)coc23)cc1OC	NR2F2 inh 62 (no result: Gli-Sufu antag) | VP16 Luc counter inactive | NR2F2 inh conf 40
COc1ccc(-c2c[n+]3c(n2-c2ccc(C)cc2)CCCCC3)cc1	Gli-Sufu antag 79, NR2F2 inh 71 | VP16 Luc counter inactive | NR2F2 inh conf 61
COc1cc(C)c(Br)cc1S(=O)(=O)NCc1ccncc1	NR2F2 inh 57 | VP16 Luc counter inactive | NR2F2 inh conf inactive
OC[C@@H]1CN(Cc2ccc(-c3ccccc3)cc2)C[C@H](n2cnc3c(Nc4ccccc4)ncnc32)O1	NR2F2 inh 59 (no result: Gli-Sufu antag) | VP16 Luc counter inactive | NR2F2 inh conf inactive
CCCCCn1c(CN2CCN(C(=O)OCC)CC2)nc2c1c(=O)n(C)c(=O)n2C	none
O=C(N[C@@H](Cc1cccnc1)C(=O)N1CCC[C@H]1C(=O)NCCc1ccccc1Cl)C1CCCC1	none (no result: NCOA3 inh, Gli-Sufu antag, NCOA1 inh, NR5A2 inv ag)
Cc1ccc(NC(=O)/C=C/c2ccc(S(=O)(=O)N3CCOCC3)cc2)cc1S(=O)(=O)N(C)C	NR2F2 inh 48.9 | VP16 Luc counter inactive | NR2F2 inh conf 44.2
C=CCOc1ccc(CN(C)C(=O)c2ccc(CNS(=O)(=O)c3ccc(C)c(C)c3)cc2)cc1	NR2F2 inh 41.0 | VP16 Luc counter inactive | NR2F2 inh conf inactive
COCCN=c1scc(-c2ccc3c(c2)NC(=O)CO3)n1/N=C(\C)c1ccc(O)cc1	NR2F2 inh 37.9 | VP16 Luc counter inactive | NR2F2 inh conf inactive
CCCn1c(NC(=O)c2cccc(S(=O)(=O)N3CCCC3)c2)nc2ccccc21	NR2F2 inh 45 | VP16 Luc counter inactive | NR2F2 inh conf inactive
C#CCN(C[C@@H]1[C@@H](OC(=O)Nc2cccs2)[C@@H](OC(=O)Nc2cccs2)Cn2c(=O)ccc(=O)n21)S(=O)(=O)c1ccc(C)cc1	NR2F2 inh 75.7 (no result: Gli-Sufu antag) | VP16 Luc counter 25.1 | NR2F2 inh conf 42.6
COc1ccc(-c2nc3c(C(=O)NCCN(C)C)cccc3c3ccccc23)cc1	none
C[C@@H]1ON(C)[C@H]2C[C@H]3c4cc(-c5ccccc5)ccc4CCN3C[C@@H]12	none (no result: NCOA3 inh, Gli-Sufu antag, NCOA1 inh, NR5A2 inv ag)
O=C(Nc1nc2cc3c(cc2s1)OCCO3)c1cccs1	NR2F2 inh 42.4 | VP16 Luc counter inactive | NR2F2 inh conf inactive
CC(C)CNS(=O)(=O)c1ccc(CCC(=O)N2CCN(Cc3ccc4c(c3)OCO4)CC2)cc1	NR2F2 inh 45.2 | VP16 Luc counter inactive | NR2F2 inh conf inactive
COc1ccccc1CNc1nc(Nc2cccc(-c3cnco3)c2)c2sccc2n1	NR2F2 inh 48 (no result: Gli-Sufu antag) | VP16 Luc counter inactive | NR2F2 inh conf inactive
Cc1ccc(S(=O)(=O)N(C)CCCC(=O)Nc2ccc(F)cc2)cc1	none
C=CCc1cccc2cc(C(=O)Nc3ccccc3C(=O)O)c(=O)oc12	NR2F2 inh 41 | VP16 Luc counter inactive | NR2F2 inh conf 47
CN(C)S(=O)(=O)N1CCc2ccc(NC(=O)c3ccc(C(F)(F)F)cc3)cc2C1	NR2F2 inh 56 | VP16 Luc counter inactive | NR2F2 inh conf inactive
c1cc2c(cc1CN1CCN(C3CCCCCC3)CC1)OCO2	none
CC(C)c1ccc(CC(=O)N2CCC2(C)C(=O)Nc2cccc(C#N)c2)cc1 (stereo not drawn)	none (no result: Gli-Sufu antag)
CCN(CC)C(=O)[C@H]1C[C@H](CC(=O)NCc2ccco2)C(=O)N2CCc3c([nH]c4cc(CCC(=O)N(C)C)ccc34)[C@]12C	none
CC(C)OC(=O)CSc1nc(N)c(C#N)c(-c2cccs2)c1C#N	NR2F2 inh 45 | VP16 Luc counter inactive | NR2F2 inh conf inactive
O[C@@H]1[C@@H](O)C=C2CCN3Cc4cc5c(cc4[C@H]1C23)OCO5 (stereo partly drawn)	NCOA3 inh 88.8, Gli-Sufu antag 69.2, NCOA1 inh 75.0, NR2F2 inh 56.2, NR5A2 inv ag 97.6 | VP16 Luc counter inactive | NR2F2 inh conf inactive
CN1CCN(c2ccc(NC(=O)N3CCc4ccccc43)cc2)CC1	NR2F2 inh 62 | VP16 Luc counter inactive | NR2F2 inh conf 63
CC(=O)C1=C(C)NC(=S)NC1c1ccc(F)cc1 (stereo not drawn)	none (no result: NCOA3 inh, Gli-Sufu antag, NCOA1 inh, NR5A2 inv ag)
O=C(Nc1ccc(Oc2cccnc2)cc1)C1CCN(Cc2cc(Cl)ccc2O)CC1	NR2F2 inh 62 | VP16 Luc counter inactive | NR2F2 inh conf 48
Nc1ccc2c(c1)C(=O)C(=O)c1ccccc1-2	NCOA3 inh 93, NCOA1 inh 85, NR2F2 inh 102, NCOA2 inhibitor 94, NR5A2 inv ag 105 | VP16 Luc counter 97 | NR2F2 inh conf 110
Cc1nc([N+](=O)[O-])cn1CC(Cl)Cn1cc([N+](=O)[O-])nc1C	none (no result: NCOA3 inh, Gli-Sufu antag, NCOA1 inh, NR5A2 inv ag)
COc1ccc(NC(=O)CSc2ncccc2C(=O)OC(C)C)cc1OC	NR2F2 inh 58 | VP16 Luc counter inactive | NR2F2 inh conf inactive
COc1ccc(OC)c(CC(=O)Nc2cc(S(=O)(=O)N3CCCCC3)ccc2C)c1	none
COc1ccc(-c2c[n+]3c(n2-c2ccccc2)SCC3)cc1OC	none
O=C(CN1CCN(Cc2ccc(Cl)cc2)C1=O)NCCCN1CCOCC1	none
Cc1ccc(C(=O)Nc2ccncc2)cc1S(=O)(=O)N1CCCCC1	NR2F2 inh 47.5 (no result: Gli-Sufu antag) | VP16 Luc counter inactive | NR2F2 inh conf inactive
COc1ccc(NS(=O)(=O)c2ccc(-c3coc(C)n3)cc2)cc1	none
CCC1CSC(Nc2ccc(C(=O)/C=C/c3ccc(Br)cc3)cc2)=N1 (stereo not drawn)	none
Cc1ccc(NC(=O)CSc2nn(-c3ccccc3)c(=S)s2)cc1S(=O)(=O)N(C)C	NR2F2 inh 68.1 | VP16 Luc counter inactive | NR2F2 inh conf 63.1
C[C@H]1[C@H](c2ccccc2)Oc2cccc(NCCc3ccccc3)c2S(=O)(=O)N1Cc1cccc(F)c1	none (no result: NCOA3 inh, Gli-Sufu antag, NCOA1 inh, NR5A2 inv ag)
Cc1nn(C)c(C)c1/C=N/NC(=O)C(C)(C)Oc1ccc(Cl)cc1	none (no result: NR2F2 inh, NCOA2 inhibitor)
